Active and inactive are the calls of the source.

The values below come from PubChem BioAssay.

Experiment [1] relates to Human papillomavirus type 1a protein E7 (residues 44-93). Nature of the experiment: HPV1a E7 fragment binders on microarrays, primary screen, biochemical, small-molecule microarray, residues 44-93, 635 nm fluorescence (AID 1108).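 Note: E7 fragment applied at 1 µg/mL in TBST for 1 h at 4 C; score combines spot fluorescence with its signal to noise ratio.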 To be noted: small-molecule microarray binding, fluorescence 635 nm; higher = more signal.
Experiment [2] can be described thus: modulators of HCV replicon luciferase signal, primary screen, HCV replication inhibitor project, Huh7 cells, luciferase reporter (AID 1109).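 Note: huh7 hepatoma cells harbouring a luciferase neomycin HCV replicon reporter; luciferase luminescence as measure of HCV replicon replication; test concentration not given here.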 Particulars: 48 h, higher = more signal.
Experiment [3] deals with Left-right determination factor 2 (Homo sapiens) (UniProt O00292). Nature of the experiment: LEFTY2 binders on small-molecule microarrays, primary screen, biochemical, small-molecule microarray, 635 nm fluorescence scan (AID 1110). Particulars: LEFTY2 binding, higher = more signal.
For experiment [4], the target named is Calmodulin-1 (Homo sapiens) (UniProt P0DP23). Nature of the experiment: CALM1 binders on microarrays, EGTA buffer, profiling panel, biochemical, small-molecule microarray, Cy5-labelled CALM1 (AID 1111).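 Note: labelled calmodulin applied in Tris saline Tween buffer holding calcium plus EGTA and DTT.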 To be noted: Cy5-CALM1 binding fluorescence, higher = more signal.
Experiment [5] shares this target. Nature of the experiment: calcium-bound CALM1 binders on microarrays, profiling panel, artefact control for SMM control-protein annotation, biochemical, small-molecule microarray, Cy5-labelled CALM1, plus calcium (AID 1112).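 Note: score merges spot fluorescence with signal to noise from triplicate slides.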 To be noted: Cy5-CALM1 binding fluorescence, higher = more signal.
The nature of experiment [6]: small-molecule microarray binders of probe aWnt5a, primary screen, biochemical, biotinylated probe, 635/667 nm fluorescence (AID 1113).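 Note: score merges 667 nm fluorescence intensity with signal-to-noise per printed feature.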 Particulars: higher = more signal.
The nature of experiment [7]: small-molecule microarray binders of probe aShh, primary screen, biochemical, biotinylated probe, 635/667 nm fluorescence (AID 1114).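 Note: probe is biotin-labelled aShh protein from a stem cell growth factor screen; measures binding of labelled protein to compounds printed on the slide; score merges feature fluorescence at 667 nm with signal-to-noise.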 To be noted: higher = more signal.
The nature of experiment [8]: small-molecule microarray binders of probe aNog, primary screen, biochemical, biotinylated probe, 635/667 nm fluorescence (AID 1115).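 Note: probe is biotinylated aNog protein used at 0.15 µg/mL for 1 h at 4 C; z-score combines 667 nm fluorescence of each spot with its signal to noise.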 Particulars: higher = more signal.
Experiment [9] has as its target Torsin-1A-interacting protein 1 (Homo sapiens) (UniProt Q5JTV8). Nature of the experiment: LAP1 binders from COS7 cell lysate, primary screen, small-molecule microarray, 635/667 nm fluorescence (AID 1116). To be noted: COS7-hLAP1 lysate binding, 635 nm fluorescence, higher = more signal.
In experiment [10] the target is Alpha-bungarotoxin (Bungarus multicinctus) (UniProt P60615). Briefly: alpha-bungarotoxin binders on microarray, profiling panel, artefact control for SMM control protein annotation, biochemical, small-molecule microarray, Alexa647 label, 635/667 nm fluorescence (AID 1117). To be noted: alpha-BTX-A647 binding fluorescence, higher = more signal.
Another experiment concerns the target Albumin (Bos taurus) (UniProt P02769). Briefly: bovine serum albumin binders on microarray, profiling panel, artefact control for SMM control protein annotation, biochemical, small-molecule microarray, Alexa647 label, 635/667 nm fluorescence (AID 1118).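 Note: score merges 667 nm emission intensity and signal-to-noise per printed compound spot.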 To be noted: BSA-A647 binding, fluorescence 635 nm, higher = more signal.
Experiment [11] in a line: small-molecule microarray binders of probe aXIP, primary screen, biochemical, NeuroSMM set, 635/667 nm fluorescence (AID 1119).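 Note: probe is the protein aXip251-270 applied at 1 µg/mL to compound-printed slides; binding of probe to printed compounds measured as 667 nm fluorescence plus signal to noise.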 Particulars: higher = more signal, called active from +8 up or from −8 down.
The nature of experiment [12]: small-molecule binders of probe aNOTCH3, primary screen, biochemical, small-molecule microarray, 635/667 nm fluorescence (AID 1120).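 Note: probe is a biotin-tagged antibody raised against NOTCH3 rather than NOTCH3 protein; score merges spot fluorescence near 667 nm with spot signal to noise.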 To be noted: higher = more signal.
Experiment [13] is described as follows: small-molecule binders of probe aNOTCH2, primary screen, biochemical, small-molecule microarray, 635/667 nm fluorescence (AID 1121).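 Note: score merges feature fluorescence read at 667 nm with its signal to noise.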 Particulars: higher = more signal.
The target in experiment [14] is Carbonic anhydrase 2 (Homo sapiens) (UniProt P00918). Nature of the experiment: CAII small-molecule binders, profiling panel, biochemical, small-molecule microarray, Alexa647-labelled CAII (AID 1122). Particulars: CAII-A647 binding fluorescence, higher = more signal.
Experiment [15] in a line: COS7 lysate on small-molecule microarray, probe aHis, 635 nm (AID 1123).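 Note: z-score combines 667nm fluorescence intensity with signal-to-noise per printed compound spot.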 Particulars: COS7 cell lysate, fluorescence, higher = more signal.
A short description of experiment [16]: compound binding in COS7 lysate, probe aLAP1, primary screen, cell lysate, small-molecule microarray (AID 1124).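 Note: lysate comes from COS7 cells expressing LAP1 and is applied at 0.3 µg/mL; score merges spot fluorescence near 667 nm with signal-to-noise over triplicate slides.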 To be noted: probe aLAP1, fluorescence, higher = more signal.
In a further experiment the test system is Sam68 (KHDRBS1). Nature of the experiment: Sam68 small-molecule binders, primary screen, biochemical, small-molecule microarray, 635 nm fluorescence (AID 1125).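 Note: score merges 667 nm channel intensity with signal to noise over triplicate slides.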 To be noted: small-molecule microarray binding, higher = more signal.
Experiment [17] relates to Chordin-like protein 2 (CHRDL2). Briefly: CHRDL2 small-molecule binders, primary screen, biochemical, small-molecule microarray, 635 nm fluorescence (AID 1126).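 Note: printed compound slides probed with Chrdl2 protein at 4 µg/mL for 1 h at 4 C; score merges 667 nm emission intensity with signal to noise over three replicate slides.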 To be noted: small-molecule microarray binding, fluorescence 635 nm; higher = more signal.
In experiment [18] the target is Concanavalin-A (Canavalia ensiformis) (UniProt P02866). Nature of the experiment: ConA small-molecule binders, primary screen, artefact control for SMM control protein annotation, biochemical, small-molecule microarray, Alexa647 label, 635 nm (AID 1127).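 Note: z combines 667 nm emission intensity with signal-to-noise across three replicate slides.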 To be noted: ConA-A647 binding fluorescence, higher = more signal.
Chain of Concanavalin-A (Canavalia ensiformis) (P02866 whole entry, looked up): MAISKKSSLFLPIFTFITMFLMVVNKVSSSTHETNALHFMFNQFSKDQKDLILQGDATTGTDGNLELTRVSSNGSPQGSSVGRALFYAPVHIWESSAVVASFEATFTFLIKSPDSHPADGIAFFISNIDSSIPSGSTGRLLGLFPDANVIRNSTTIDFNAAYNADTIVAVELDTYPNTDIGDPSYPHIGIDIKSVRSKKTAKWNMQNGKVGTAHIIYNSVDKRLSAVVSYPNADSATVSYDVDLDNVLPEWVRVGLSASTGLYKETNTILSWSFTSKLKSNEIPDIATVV

Chain of Left-right determination factor 2 (Homo sapiens) (O00292 whole entry, looked up): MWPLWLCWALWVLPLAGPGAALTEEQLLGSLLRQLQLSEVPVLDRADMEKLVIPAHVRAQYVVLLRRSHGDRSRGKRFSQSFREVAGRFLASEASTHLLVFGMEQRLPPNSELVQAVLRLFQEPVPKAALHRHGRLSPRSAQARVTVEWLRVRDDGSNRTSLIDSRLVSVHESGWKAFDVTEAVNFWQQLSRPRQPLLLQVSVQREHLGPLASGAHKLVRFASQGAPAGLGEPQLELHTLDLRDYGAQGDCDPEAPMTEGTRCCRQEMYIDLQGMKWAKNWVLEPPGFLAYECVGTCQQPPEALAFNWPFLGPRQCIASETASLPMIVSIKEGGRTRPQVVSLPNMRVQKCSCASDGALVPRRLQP
Chain of Albumin (Bos taurus) (P02769 whole entry, looked up): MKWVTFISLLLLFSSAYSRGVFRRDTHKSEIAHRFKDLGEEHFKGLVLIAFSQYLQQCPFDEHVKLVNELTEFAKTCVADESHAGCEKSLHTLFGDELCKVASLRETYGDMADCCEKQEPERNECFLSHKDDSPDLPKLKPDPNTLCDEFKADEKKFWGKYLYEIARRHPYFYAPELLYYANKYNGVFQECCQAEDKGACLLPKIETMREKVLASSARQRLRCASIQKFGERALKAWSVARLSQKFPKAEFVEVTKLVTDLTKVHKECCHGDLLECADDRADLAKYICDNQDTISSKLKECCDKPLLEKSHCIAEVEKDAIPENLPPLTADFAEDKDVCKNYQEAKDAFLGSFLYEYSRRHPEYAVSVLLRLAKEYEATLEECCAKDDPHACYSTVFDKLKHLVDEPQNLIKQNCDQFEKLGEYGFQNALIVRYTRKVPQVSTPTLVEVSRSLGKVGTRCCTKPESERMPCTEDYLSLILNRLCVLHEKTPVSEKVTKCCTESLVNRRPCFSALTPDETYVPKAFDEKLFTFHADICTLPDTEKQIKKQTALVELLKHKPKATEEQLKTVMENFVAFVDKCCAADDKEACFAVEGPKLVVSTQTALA
Chain of Torsin-1A-interacting protein 1 (Homo sapiens) (Q5JTV8 whole entry, looked up): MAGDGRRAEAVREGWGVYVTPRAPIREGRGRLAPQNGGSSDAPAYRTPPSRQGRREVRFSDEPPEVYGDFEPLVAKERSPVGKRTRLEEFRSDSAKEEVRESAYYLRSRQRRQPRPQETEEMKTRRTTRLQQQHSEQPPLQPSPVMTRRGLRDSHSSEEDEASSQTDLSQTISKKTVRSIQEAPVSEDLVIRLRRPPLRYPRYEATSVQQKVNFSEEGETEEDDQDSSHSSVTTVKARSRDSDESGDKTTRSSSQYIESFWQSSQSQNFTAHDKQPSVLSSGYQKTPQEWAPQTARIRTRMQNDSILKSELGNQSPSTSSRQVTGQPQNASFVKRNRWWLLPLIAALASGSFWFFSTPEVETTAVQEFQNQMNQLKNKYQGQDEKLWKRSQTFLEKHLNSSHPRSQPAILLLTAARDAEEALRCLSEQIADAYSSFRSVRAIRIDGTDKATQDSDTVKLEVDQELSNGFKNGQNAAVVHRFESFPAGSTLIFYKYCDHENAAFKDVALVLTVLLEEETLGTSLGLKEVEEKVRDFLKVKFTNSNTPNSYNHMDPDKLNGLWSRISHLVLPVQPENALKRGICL
Chain of Alpha-bungarotoxin (Bungarus multicinctus) (P60615 whole entry, looked up): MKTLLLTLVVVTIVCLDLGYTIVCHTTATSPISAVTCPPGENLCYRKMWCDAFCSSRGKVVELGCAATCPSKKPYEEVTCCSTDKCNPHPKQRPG

As to `O=C1C[C@@](C(=O)NCc2ccccc2)(c2ccc([N+](=O)[O-])cc2)[C@@H](c2ccc(CO)cc2I)N1CC12CC3CC(CC(C3)C1)C2`, the composite z-score in [1] was 1.39; in [3], 0.591; in [4], 0.387; in [5], 0.0818; in [6] it was -0.0529; in [7] it was -0.152. Further, the composite z-score in [8] is -0.131; in experiment [9], 0.903; in experiment [10], 1.02; with Albumin (Bos taurus) it was 0.59; in experiment [12], -0.223; in experiment [13], -0.14. The composite z-score is 0.721 in [14]; 2.25 in [15]; 0.0884 in experiment [16]; 1.21 with Sam68 (KHDRBS1); 0.542 in experiment [17]; 0.999 in [18]. For the same compound, the z-score in experiment [2] is -3.32. Besides, the composite Z-score in experiment [11] is -0.0102 (inactive).

With `CCOC(=O)C=Cc1cc(F)ccc1O`, the composite z-score in experiment [1] is 0.261; in [3], -0.251; in experiment [4] it was -0.297; in [5], -0.352; in [6], -0.0462; in [7], 0.0469. Also, the composite z-score in [8] was -0.181; in experiment [9] it was -0.207; in [10], 0.0531; with Albumin (Bos taurus) it was -0.0584; in experiment [12], -0.0324; in [13], -0.0995. For the same compound, the composite z-score in [14] stood at 0.384; in experiment [15], 0.149; in [16] it was 0.0926; in the experiment on Sam68 (KHDRBS1) it was 0.161; in experiment [17], 0.133; in [18], 0.126. The z-score in experiment [2] was -1.36. Besides, in experiment [11], the composite Z-score was -0.276 (inactive).

Take `O=C1[C@@]23C=C(Br)[C@H](C[C@@H]2COC3)[C@@]12CO2`: the composite z-score in experiment [1] is 0.368; in [3] it was 0.531; in experiment [4] it was -0.293; in experiment [5], -0.87; in experiment [6] it was -0.102; in experiment [7] it was -0.0396. Besides, the composite z-score in experiment [8] was -0.172; in experiment [9], 0.245; in experiment [10], 0.53; with Albumin (Bos taurus) it was -0.512; in experiment [12] it was 0.147; in experiment [13] it was -0.153. Also, the composite z-score in [14] is -0.0903; in experiment [15], 0.301; in experiment [16] it was -0.0796; in the experiment with Sam68 (KHDRBS1), 0.206; in experiment [17], 0.532; in experiment [18], 0.459. This compound yielded a z-score in experiment [2] of -2.52. For the same compound, the composite Z-score in experiment [11] is 0.395 (inactive).

Consider `COC(=O)C1N=C(c2ccc(OCCCO)cc2)N(c2ccccc2)O1` (stereo not given), for which the composite z-score in experiment [1] was 0.154; in experiment [3], 0.681; in experiment [4], 0.933; in experiment [5], 0.576; in experiment [6], -0.196; in experiment [7], -0.0681. In addition, the composite z-score is 0.438 in experiment [8]; 0.924 in experiment [9]; 2.07 in [10]; 0.878 with Albumin (Bos taurus); 0.187 in experiment [12]; -0.0073 in experiment [13]. For the same compound, the composite z-score is 0.403 in [14]; 1.1 in experiment [15]; 0.382 in experiment [16]; 1.14 in the experiment on Sam68 (KHDRBS1); 0.236 in [17]; 1.11 in [18]. The compound further returned a z-score in experiment [2] of -2.69. For the same compound, in experiment [11], the composite Z-score is 0.608 (inactive).

In the case of `CC1(C)C(=O)C(c2ccccc2)=C2CN3C(=O)N(CCc4ccccc4)C(=O)C3(Cc3ccc(F)cc3)C=C21` (stereo not given), the composite z-score in [1] was 0.754; in experiment [3] it was -1.24; in [4] it was 1.11; in experiment [5] it was 0.725; in [6], 0.317; in experiment [7] it was 0.717. In addition, the composite z-score in experiment [8] is 1.8; in experiment [9] it was 0.551; in experiment [10], 0.273; in the experiment with Albumin (Bos taurus), 0.471; in experiment [12], 0.781; in [13], 0.246. For the same compound, the composite z-score was 0.0225 in experiment [14]; 1.39 in experiment [15]; 0.155 in experiment [16]; 0.222 in the experiment on Sam68 (KHDRBS1); -1.21 in [17]; 0.477 in experiment [18]. In addition, the z-score in experiment [2] is -1.47. For the same compound, the composite Z-score in [11] is 0.0294 (inactive).

Regarding `CN1C(=O)C2C(C1=O)C1C=C(CCCO)C2C(C2CC2)N1Cc1cc2c(cc1Br)OCO2` (stereo not given), the composite z-score in [1] was 0.295; in [3] it was 0.285; in experiment [4], 0.508; in [5] it was 0.724; in experiment [6], -0.0462; in [7], 0.0893. Besides, the composite z-score in experiment [8] was 1.21; in [9], 1.33; in [10] it was 1.58; in the experiment with Albumin (Bos taurus) it was 0.984; in [12] it was 0.201; in [13], -0.0097. The composite z-score in experiment [14] came out at 0.756; in experiment [15], 2.63; in experiment [16], 1.25; in the experiment on Sam68 (KHDRBS1), 1.18; in experiment [17], 0.0995; in experiment [18], 0.738. The z-score in [2] is -0.734. Besides, the composite Z-score in experiment [11] is 1.32 (inactive).
